Results taken from PubChem BioAssay (NCATS).
Results filed as inconclusive are left out. Entries that show only a call come without a potency. A number with no mark means an inactive call. The source made the active and inactive calls. The call rests on the fitted dose curve; in most records, active means well fitted inhibition curve with a large enough effect; inconclusive means small, poorly fitted or top-dose-only effect; inactive means flat fitted curve, though single readings scatter.

experiment: P-glycoprotein substrates identified in KB-8-5-11 adenocarcinoma cell line, qHTS therapeutic library screen (AID 1346987); conditions: KB-8-5-11 (P-gp overexpressing) viability, CellTiter-Glo, 72 h; series mostly up to 44.5 µM; further: nearly all actives have a fitted effect of over 65% in size
Outline: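 Human cervical adenocarcinoma KB-8-5-11 cells, selected in colchicine to over-express P-gp and assayed without it, were exposed for 72 h to titrated compounds. An ATP-based luminescent viability signal gave AC50.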
Potency means the concentration at half of the fitted maximal effect.

Which Potency does the source give for `c1ccc(-c2cnn3cc(-c4ccc(OCCN5CCOCC5)cc4)cnc23)cc1` here?
Its Potency is 1.64 µM (active).

For `CCC(C)c1ccc(NC(=O)Cn2cnc3c2c(=O)n(C)c(=O)n3C)cc1` (centres undefined), which Potency is on record?
The Potency was “inactive”.

Which Potency does the source give for `COc1cc(N2CCC(O)CC2)ccc1Nc1nc(Nc2ccccc2S(=O)(=O)C(C)C)c2[nH]cnc2n1` here?
The Potency was “inactive”.

For `CC(C)CCCCC(=O)N[C@@H](CO)C(=O)N[C@@H](CC(C)C)C(=O)[C@@]1(CO)CO1`, which Potency is on record?
Its Potency is “inactive”.

Which outcome does the source give for `C[C@@H]1O[C@@H](O[C@H]2[C@@H](OC(=O)[C@]34CCC(C)(C)CC3C3=CCC5[C@@]6(C)C[C@H](O)[C@H](O[C@@H]7O[C@H](CO)[C@@H](O)[C@H](O)[C@H]7O[C@@H]7OC[C@@H](O)[C@H](O)[C@H]7O)[C@@](C)(C(=O)O)C6CC[C@@]5(C)[C@]3(C)CC4)OC[C@H](O)[C@@H]2O)[C@H](O)[C@H](O)[C@H]1O[C@@H]1OC[C@@H](O)[C@H](O)[C@H]1O` (some centres undefined) here?
The outcome was “inactive [at 9.29 µM]”.

With `O=C(NCCN1CCOCC1)c1cc2c(Oc3ccc(NC(=O)C4(C(=O)Nc5ccc(F)cc5)CC4)cc3)ccnc2[nH]1` as the compound, how does the Potency read?
Its Potency is “inactive”.

Which Potency does the source give for `CNS(=O)(=O)c1ccccc1Nc1nc(Nc2ccc(N3CCN(C)CC3)cc2OC)ncc1Br` here?
Its Potency is 2.06 µM (active).

With `C[C@@H]1CC[C@]2(C(=O)O)CC[C@]3(C)C(=CCC4[C@@]5(C)CC[C@H](O)[C@](C)(C(=O)O)C5CC[C@]43C)C2[C@]1(C)O` (some centres undefined) as the compound, how does the Potency read?
The Potency was “inactive”.

Which Potency does the source give for `O=C(Nc1ccc(CN2CCOCC2)cc1)c1ccc(-c2cccc(Cl)c2)o1` here?
Its Potency is 16.4 µM (active).

With `COc1cc2nc(N3CCN(C(=O)COc4c(OC)cccc4C(C)C)CC3)nc(N)c2cc1OC` as the compound, how does the Potency read?
Its Potency is “inactive”.

Which Potency does the source give for `CC(=O)OC1CCC2(C)C(CCC3(C)C2CC=C2C4C(C)C(C)CCC4(C)CCC23C)C1(C)C(=O)O` (centres undefined) here?
The Potency was “inactive”.

Which Potency does the source give for `COc1cc(-c2nc(N[C@H](CO)Cc3ccccc3)ccc2C(=O)NCCOc2ccccc2)cc(OC)c1OC` here?
Its Potency is “inactive”.

Which Potency does the source give for `Cc1cc(N2CCN(C(=O)Oc3ccc(-c4ccccc4)cn3)CC2)c2ccccc2n1` here?
The Potency was 14.6 µM (active).

With `CC(C)(Cc1ccccc1)NCC(O)c1ccc(O)c(NS(C)(=O)=O)c1` (centres undefined) as the compound, how does the Potency read?
Its Potency is “inactive”.

Which Potency does the source give for `COC(=O)C1=CO[C@@H](O[C@@H]2O[C@H](CO)[C@@H](O)[C@H](O)[C@H]2O)[C@H]2[C@@H]1C=C[C@]21C=C([C@H](C)OC(=O)/C=C/c2ccc(O)cc2)C(=O)O1` here?
The Potency was 4.32 µM (active).

For `C=CC(C)(O)CC/C=C(\C)C(=O)OC1C(O)C(CO)OC(OC(=O)C23CCC(C)(C)CC2C2=CCC4C5(C)CCC(OC6OC(COC7OCC(OC(C)=O)C(O)C7OC7OC(COC(C)=O)C(O)C(O)C7OC(C)=O)C(O)C(O)C6OC6OCC(O)C(O)C6O)C(C)(C)C5CCC4(C)C2(C)C(O)C3O)C1OC1OCC(OC2OCC(O)C(OC3OCC(O)C(O)C3O)C2O)C(O)C1O` (centres undefined), which activity change, negative = cytotoxicity is on record?
Its activity change, negative = cytotoxicity is -2.64% [at 5.11 µM].

For `CC(C)(C)c1ccc(C(=O)Nc2cn3cc(-n4ccnc4)ccc3n2)cc1`, which Potency is on record?
The Potency was “inactive”.

With `CN(C)CCN(Cc1ccc(-c2ccc(CNCCc3ccccc3)cc2)cc1)C(=O)CCC1CCCC1` as the compound, how does the Potency read?
The Potency was 4.11 µM (active).

For `COc1ccc2nccc(C(=O)CC[C@@H]3CCN(CC#Cc4cc(F)cc(F)c4F)C[C@@H]3C(=O)O)c2c1`, which Potency is on record?
The Potency was “inactive”.

For `CC1CCC/C=C/C(=O)c2c(O)cc(O)cc2CC(=O)O1` (centres undefined), which Potency is on record?
The Potency was 5.8 µM (active).

For `CC(C)=CCCC1(C)C2CCC1(C)C(O)C2` (centres undefined), which Potency is on record?
Its Potency is “inactive”.

For `C=C1CC[C@@H]2[C@](C)(CO)[C@H](O)CC[C@@]2(C)[C@@H]1CC(=O)C1=CCOC1=O`, which Potency is on record?
Its Potency is “inactive”.

Which Potency does the source give for `Cn1c(CO)c(-c2ccccc2)c2cc([N+](=O)[O-])ccc21` here?
Its Potency is “inactive”.

For `C/C=C(\C)[C@@H]1C(C)=C[C@@H]2[C@H]([C@@H]1/C=C/C=C/C(=O)O)[C@@H](C)CC[C@@H]2O`, which Potency is on record?
Its Potency is 11.4 µM (active).

With `C=C[C@@]1(C)CCC2C(=CCC3[C@]2(C)CCC[C@@]3(C)C(=O)O)C1` (some centres undefined) as the compound, how does the Potency read?
The Potency was “inactive”.

Which Potency does the source give for `O=C(Nc1ccc(N2C(=O)[C@@H]3[C@H](C2=O)[C@@H]2C=C[C@H]3C2)c(Cl)c1)c1ccccn1` here?
The Potency was “inactive”.

With `CC(C)=CCC[C@](C)(O[C@@H]1O[C@H](CO[C@@H]2OC[C@@H](O)[C@H](O)[C@H]2O)[C@@H](O)[C@H](O)[C@H]1O)[C@H]1CC[C@]2(C)[C@@H]1[C@H](O)C[C@@H]1[C@@]3(C)CC[C@H](O[C@@H]4O[C@H](CO)[C@@H](O)[C@H](O)[C@H]4O)C(C)(C)[C@@H]3CC[C@]12C` as the compound, how does the Potency read?
The Potency was “inactive”.

For `COc1ccc(NC(=O)c2ccc(-c3ccc(-c4nnc(C)o4)cc3C)cc2)cc1N1CCN(C)CC1`, which Potency is on record?
The Potency was “inactive”.

For `C=CC(C)(C)C12CC3C(=O)N4C(CC5(C(C)(C)C=C)c6ccccc6NC45)C(=O)N3C1Nc1ccccc12` (centres undefined), which Potency is on record?
Its Potency is “inactive”.

Which Potency does the source give for `C#CCCCn1cc(-c2cccc3c2N[C@H](C)CC(=O)N3)cn1` here?
Its Potency is 1.46 µM (active).

Which Potency does the source give for `CCC(C)C(=O)O[C@H]1[C@@H](OC(=O)c2ccoc2)C[C@](C)(O)[C@]23OC(C)(C)[C@H](C[C@H](OC(=O)c4ccoc4)[C@]12COC(C)=O)[C@H]3OC(C)=O` (some centres undefined) here?
Its Potency is “inactive”.

With `Cn1ncnc1[C@H]1c2n[nH]c(=O)c3cc(F)cc(c23)N[C@@H]1c1ccc(F)cc1` as the compound, how does the Potency read?
Its Potency is “inactive”.

For `NC(N)=NC(=O)c1cnn(-c2cccc3ncccc23)c1C1CC1`, which Potency is on record?
The Potency was “inactive”.

With `Cc1cc(NC(=O)c2cccc(NC(=O)/C=C/CN(C)C)c2)ccc1Nc1nccc(-c2cccnc2)n1` as the compound, how does the Potency read?
The Potency was “inactive”.

With `COc1cc(CCO)ccc1O[C@@H]1O[C@H](CO)[C@@H](O)[C@H](O)[C@H]1O` as the compound, how does the Potency read?
The Potency was “inactive”.

Which Potency does the source give for `O=C1c2ccc(Nc3ccc(F)cc3F)cc2CCc2ccc(OCC(O)CO)cc21` (centres undefined) here?
Its Potency is 14.6 µM (active).

Which Potency does the source give for `C=CC(C)(O)CC/C=C(/C)COC(=O)C(C)C1CCC(C)(C=C)O1` (centres undefined) here?
Its Potency is “inactive”.

Which Potency does the source give for `CCC(C(C)O)n1ncn(-c2ccc(N3CCN(c4ccc(OCC5COC(Cn6cncn6)(c6ccc(F)cc6F)C5)cc4)CC3)cc2)c1=O` (centres undefined) here?
The Potency was 18.4 µM (active).

Which Potency does the source give for `Cc1cc(C(=O)Nc2cc(Oc3ccc4nc(NC(=O)C5CC5)cn4n3)ccc2C)n(C)n1` here?
The Potency was 9.2 µM (active).
